This passage reports binding signal results from PMC7862700, “An all-to-all approach to the identification of sequence-specific readers for epigenetic DNA modifications on cytosine”.

What all share (assay): DAPPL (digital affinity profiling via proximity ligation, sequencing); 10 mM Tris-HCl pH 7.5, 50 mM NaCl, 1 mM DTT, 4% glycerol, room temperature, 30 min; GST-TFs on glutathione beads, 16-mer random dsDNA library, 0.1% formaldehyde crosslink after washing; high values mean tight binding
Holding throughout (settings): protein: recombinant; tags: N-terminal GST; dsDNA, one strand shown

One test concerns the target T1, FLI1 (Homo sapiens, UniProt Q01543 1-452).
T1 sequence: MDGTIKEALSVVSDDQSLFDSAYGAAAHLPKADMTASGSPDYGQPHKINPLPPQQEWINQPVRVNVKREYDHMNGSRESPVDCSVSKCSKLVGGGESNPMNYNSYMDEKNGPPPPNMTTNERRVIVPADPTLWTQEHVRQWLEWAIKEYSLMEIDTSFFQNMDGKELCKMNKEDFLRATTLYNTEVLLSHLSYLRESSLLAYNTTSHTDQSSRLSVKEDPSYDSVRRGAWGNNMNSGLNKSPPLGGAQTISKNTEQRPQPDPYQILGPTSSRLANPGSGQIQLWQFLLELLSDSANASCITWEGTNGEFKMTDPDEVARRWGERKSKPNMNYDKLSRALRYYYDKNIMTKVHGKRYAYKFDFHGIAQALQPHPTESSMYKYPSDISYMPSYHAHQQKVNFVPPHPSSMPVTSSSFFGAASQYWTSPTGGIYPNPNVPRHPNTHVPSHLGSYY
The gist of the method:
(§1)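 GST fusions of human transcription factors were expressed in yeast and captured with glutathione beads. Once given DNA barcodes and pooled alongside a tag-only sample, they were incubated for 30 min at room temperature with 200 nmole of a random double-stranded 16-mer DNA library in Tris/NaCl/DTT/glycerol buffer, then washed, crosslinked (0.1% formaldehyde), proximity-ligated, PCR-amplified and sequenced on an Illumina NextSeq500. The binding signal of each hexamer is its read frequency for a factor divided by its frequency for the tag-only sample.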

The target in a further test is T2, ELK1 (Homo sapiens, UniProt P19419 1-428).
T2 sequence: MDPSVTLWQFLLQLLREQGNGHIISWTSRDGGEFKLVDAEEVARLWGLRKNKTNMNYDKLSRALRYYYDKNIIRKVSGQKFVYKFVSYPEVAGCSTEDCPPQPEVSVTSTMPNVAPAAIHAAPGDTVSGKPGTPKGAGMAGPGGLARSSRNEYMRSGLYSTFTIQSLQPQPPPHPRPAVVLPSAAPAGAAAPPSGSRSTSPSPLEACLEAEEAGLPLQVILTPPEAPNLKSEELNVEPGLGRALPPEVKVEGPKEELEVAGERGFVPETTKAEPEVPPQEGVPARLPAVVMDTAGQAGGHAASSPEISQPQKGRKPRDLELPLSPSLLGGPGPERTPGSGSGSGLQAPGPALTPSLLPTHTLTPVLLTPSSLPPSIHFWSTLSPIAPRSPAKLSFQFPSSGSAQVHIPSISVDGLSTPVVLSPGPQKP
The procedure, abridged: as §1

Another test has as its target T3, GABPA (Homo sapiens, UniProt Q06546 1-454).
T3 sequence: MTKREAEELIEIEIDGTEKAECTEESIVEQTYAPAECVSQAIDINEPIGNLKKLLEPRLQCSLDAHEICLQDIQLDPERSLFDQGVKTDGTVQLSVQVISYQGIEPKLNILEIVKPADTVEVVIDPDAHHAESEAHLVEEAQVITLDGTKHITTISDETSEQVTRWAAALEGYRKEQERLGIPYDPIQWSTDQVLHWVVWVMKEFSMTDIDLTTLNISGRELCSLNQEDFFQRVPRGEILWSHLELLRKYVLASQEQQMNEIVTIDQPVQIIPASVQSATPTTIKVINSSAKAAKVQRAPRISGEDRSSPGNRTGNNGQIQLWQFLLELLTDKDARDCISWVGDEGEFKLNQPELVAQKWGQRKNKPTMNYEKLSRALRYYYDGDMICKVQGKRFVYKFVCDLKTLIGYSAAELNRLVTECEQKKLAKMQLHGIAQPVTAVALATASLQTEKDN
The procedure, abridged:
as §1

The target of a further test is T4, ERG (Homo sapiens, UniProt P11308 1-479).
T4 sequence: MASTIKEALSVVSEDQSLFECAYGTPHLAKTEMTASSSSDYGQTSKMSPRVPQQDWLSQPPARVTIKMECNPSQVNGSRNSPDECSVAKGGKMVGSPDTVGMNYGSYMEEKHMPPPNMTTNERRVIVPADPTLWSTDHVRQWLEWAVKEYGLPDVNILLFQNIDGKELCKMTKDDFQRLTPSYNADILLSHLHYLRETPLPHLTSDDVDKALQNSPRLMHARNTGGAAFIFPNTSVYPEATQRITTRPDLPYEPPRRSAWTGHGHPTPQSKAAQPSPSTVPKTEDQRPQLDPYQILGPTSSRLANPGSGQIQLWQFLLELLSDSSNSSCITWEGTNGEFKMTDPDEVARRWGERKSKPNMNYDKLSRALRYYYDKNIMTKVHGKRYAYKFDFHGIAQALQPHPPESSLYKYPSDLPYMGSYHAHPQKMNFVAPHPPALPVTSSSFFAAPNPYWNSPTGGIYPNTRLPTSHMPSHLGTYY
The gist of the method: as §1

For a further test, the target named is ELF1 (Homo sapiens, UniProt P32519 1-619). The procedure, abridged: as §1
Sequence of ELF1 (P32519 whole entry): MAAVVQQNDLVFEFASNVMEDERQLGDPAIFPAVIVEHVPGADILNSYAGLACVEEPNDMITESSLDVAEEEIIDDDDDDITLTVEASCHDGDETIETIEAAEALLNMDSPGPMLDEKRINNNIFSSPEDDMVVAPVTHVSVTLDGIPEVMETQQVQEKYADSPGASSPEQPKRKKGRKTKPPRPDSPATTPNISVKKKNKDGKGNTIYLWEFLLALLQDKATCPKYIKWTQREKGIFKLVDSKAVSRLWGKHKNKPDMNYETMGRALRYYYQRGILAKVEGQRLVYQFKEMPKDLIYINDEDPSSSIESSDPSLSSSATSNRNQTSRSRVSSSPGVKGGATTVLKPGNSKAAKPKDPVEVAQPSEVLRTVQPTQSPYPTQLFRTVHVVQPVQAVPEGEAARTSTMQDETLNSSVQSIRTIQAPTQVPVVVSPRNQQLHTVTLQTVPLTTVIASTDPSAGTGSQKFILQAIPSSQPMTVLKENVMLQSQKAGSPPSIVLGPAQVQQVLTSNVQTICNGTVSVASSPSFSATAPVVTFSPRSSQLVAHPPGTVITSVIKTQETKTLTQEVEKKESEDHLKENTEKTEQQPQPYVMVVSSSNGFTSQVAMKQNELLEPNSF
The target in a further test is T5, EHF (Homo sapiens, UniProt Q9NZC4 1-300).
T5 sequence: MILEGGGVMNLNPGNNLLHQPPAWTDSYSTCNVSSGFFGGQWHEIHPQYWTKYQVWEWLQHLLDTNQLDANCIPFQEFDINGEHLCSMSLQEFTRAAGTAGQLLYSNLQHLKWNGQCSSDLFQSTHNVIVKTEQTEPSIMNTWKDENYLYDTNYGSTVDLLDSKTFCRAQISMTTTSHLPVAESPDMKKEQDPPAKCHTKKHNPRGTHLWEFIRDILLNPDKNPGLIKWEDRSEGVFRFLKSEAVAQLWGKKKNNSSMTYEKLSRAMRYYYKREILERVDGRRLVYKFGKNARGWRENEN
The gist of the method:
as §1

The target in another test is SPI1 (Homo sapiens, UniProt P17947 1-270). The gist of the method: as §1
The target of another test is SPIB (Homo sapiens, UniProt Q01892 1-262). The procedure, abridged:
as §1

For a further test, the target named is T6, ELK3 (Homo sapiens, UniProt P41970 1-407).
T6 sequence: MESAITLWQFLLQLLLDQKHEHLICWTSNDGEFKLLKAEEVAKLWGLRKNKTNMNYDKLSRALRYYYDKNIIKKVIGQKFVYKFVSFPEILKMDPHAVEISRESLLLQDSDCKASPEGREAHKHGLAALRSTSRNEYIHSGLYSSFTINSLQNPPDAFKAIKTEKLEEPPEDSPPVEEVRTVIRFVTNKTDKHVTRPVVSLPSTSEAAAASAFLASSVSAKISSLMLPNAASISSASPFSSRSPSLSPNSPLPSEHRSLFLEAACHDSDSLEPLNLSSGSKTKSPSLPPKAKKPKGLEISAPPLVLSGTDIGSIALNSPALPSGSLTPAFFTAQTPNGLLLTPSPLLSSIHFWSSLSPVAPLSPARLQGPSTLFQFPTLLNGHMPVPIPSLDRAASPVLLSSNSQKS
The procedure, abridged:
as §1

Sequence of SPIB (Q01892 whole entry): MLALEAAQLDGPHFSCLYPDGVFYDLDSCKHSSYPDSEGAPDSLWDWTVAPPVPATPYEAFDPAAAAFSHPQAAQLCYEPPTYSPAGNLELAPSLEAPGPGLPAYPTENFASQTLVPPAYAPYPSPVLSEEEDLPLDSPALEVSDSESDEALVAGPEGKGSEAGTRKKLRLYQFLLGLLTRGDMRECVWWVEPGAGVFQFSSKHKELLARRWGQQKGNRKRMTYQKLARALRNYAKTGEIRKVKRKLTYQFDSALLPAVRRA

With GTATTT, the binding signal with FLI1 was 1.47 fold enrichment (6-mer frequency, TF over GST control); in the test with ELK1, 1.61 fold enrichment (6-mer frequency, TF over GST control); with GABPA, 1.48 fold enrichment (6-mer frequency, TF over GST control); with ERG, 1.67 fold enrichment (6-mer frequency, TF over GST control); with ELF1, 1.53 fold enrichment (6-mer frequency, TF over GST control); with EHF, 1.6 fold enrichment (6-mer frequency, TF over GST control). The binding signal is 1.55 fold enrichment (6-mer frequency, TF over GST control) with SPI1; 1.61 fold enrichment (6-mer frequency, TF over GST control) with SPIB; 1.75 fold enrichment (6-mer frequency, TF over GST control) with ELK3.

Regarding AGATTC, the binding signal in the test with FLI1 is 1.15 fold enrichment (6-mer frequency, TF over GST control); with ELK1 it was 1.14 fold enrichment (6-mer frequency, TF over GST control); in the test with GABPA, 1.16 fold enrichment (6-mer frequency, TF over GST control); with ERG, 1.19 fold enrichment (6-mer frequency, TF over GST control); with ELF1, 1.21 fold enrichment (6-mer frequency, TF over GST control); with EHF, 1.2 fold enrichment (6-mer frequency, TF over GST control). For the same sequence, the binding signal in the test with SPI1 was 1.22 fold enrichment (6-mer frequency, TF over GST control); with SPIB, 1.14 fold enrichment (6-mer frequency, TF over GST control); with ELK3 it was 1.07 fold enrichment (6-mer frequency, TF over GST control).

On to ATCTTG, for which the binding signal with FLI1 was 1.35 fold enrichment (6-mer frequency, TF over GST control); with ELK1, 1.38 fold enrichment (6-mer frequency, TF over GST control); with GABPA, 1.27 fold enrichment (6-mer frequency, TF over GST control); with ERG, 1.39 fold enrichment (6-mer frequency, TF over GST control); in the test with ELF1, 1.33 fold enrichment (6-mer frequency, TF over GST control); with EHF, 1.35 fold enrichment (6-mer frequency, TF over GST control). Also, the binding signal in the test with SPI1 is 1.3 fold enrichment (6-mer frequency, TF over GST control); with SPIB it was 1.31 fold enrichment (6-mer frequency, TF over GST control); with ELK3 it was 1.41 fold enrichment (6-mer frequency, TF over GST control).

With AAAACG, the binding signal was 1.13 fold enrichment (6-mer frequency, TF over GST control) in the test with FLI1; 1.19 fold enrichment (6-mer frequency, TF over GST control) with ELK1; 1.14 fold enrichment (6-mer frequency, TF over GST control) with GABPA; 1.21 fold enrichment (6-mer frequency, TF over GST control) with ERG; 1.16 fold enrichment (6-mer frequency, TF over GST control) with ELF1; 1.17 fold enrichment (6-mer frequency, TF over GST control) in the test with EHF. Further, the binding signal with SPI1 is 1.43 fold enrichment (6-mer frequency, TF over GST control); with SPIB it was 1.11 fold enrichment (6-mer frequency, TF over GST control); with ELK3, 1.14 fold enrichment (6-mer frequency, TF over GST control).

In the case of CATATT, the binding signal was 1.22 fold enrichment (6-mer frequency, TF over GST control) in the test with FLI1; 1.17 fold enrichment (6-mer frequency, TF over GST control) in the test with ELK1; 1.27 fold enrichment (6-mer frequency, TF over GST control) with GABPA; 1.26 fold enrichment (6-mer frequency, TF over GST control) in the test with ERG; 1.24 fold enrichment (6-mer frequency, TF over GST control) with ELF1; 1.17 fold enrichment (6-mer frequency, TF over GST control) with EHF. Further, the binding signal is 1.27 fold enrichment (6-mer frequency, TF over GST control) with SPI1; 1.28 fold enrichment (6-mer frequency, TF over GST control) with SPIB; 1.17 fold enrichment (6-mer frequency, TF over GST control) with ELK3.

Take AATGGT: the binding signal with FLI1 was 1.52 fold enrichment (6-mer frequency, TF over GST control); with ELK1, 1.38 fold enrichment (6-mer frequency, TF over GST control); in the test with GABPA, 1.36 fold enrichment (6-mer frequency, TF over GST control); with ERG it was 1.42 fold enrichment (6-mer frequency, TF over GST control); with ELF1 it was 1.42 fold enrichment (6-mer frequency, TF over GST control); with EHF, 1.4 fold enrichment (6-mer frequency, TF over GST control). Further, the binding signal was 1.43 fold enrichment (6-mer frequency, TF over GST control) in the test with SPI1; 1.52 fold enrichment (6-mer frequency, TF over GST control) with SPIB; 1.41 fold enrichment (6-mer frequency, TF over GST control) with ELK3.

As to AAGGAT, the binding signal in the test with FLI1 is 1.14 fold enrichment (6-mer frequency, TF over GST control); in the test with ELK1, 1.19 fold enrichment (6-mer frequency, TF over GST control); with GABPA, 1.12 fold enrichment (6-mer frequency, TF over GST control); in the test with ERG it was 1.17 fold enrichment (6-mer frequency, TF over GST control); in the test with ELF1 it was 1.22 fold enrichment (6-mer frequency, TF over GST control); with EHF, 1.25 fold enrichment (6-mer frequency, TF over GST control). For the same sequence, the binding signal in the test with SPI1 was 1.12 fold enrichment (6-mer frequency, TF over GST control); with SPIB it was 1.19 fold enrichment (6-mer frequency, TF over GST control); with ELK3 it was 1.13 fold enrichment (6-mer frequency, TF over GST control).
